The text below walks through data of PubChem BioAssay.

Records with an inconclusive call do not appear. Active and inactive are the calls of the source.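 Rule for the calls, unless noted: active = response below a set limit, under 55% cells CD8-positive and vesicle-bound, and CD8 cells' 90th-percentile brightness under 279; inactive = the rest.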

Assay [1] in a line: rapamycin-like changes in RPL19A-GFP expression – cell-based, S. cerevisiae, multiplex flow cytometry, primary screen (AID 1862; in the data active = percent of DMSO control GFP below about 86%;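 note: lower values mimic rapamycin by blocking the RPL19A rise seen in DMSO cells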). As to conditions: S. cerevisiae RPL19A-GFP strain, flow cytometry fluorescence, 3 h; at 10 µM; stronger effect = lower value. For orientation: A flow cytometer gives signals particle by particle.
A short description of assay [2]: TOR pathway GLN3 branch reporter MEP2-GFP changes – S. cerevisiae, multiplex flow cytometry, primary screen (AID 1867;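 active = GFP response, as percent of the DMSO control, above the screen-wide mean plus 3 SD, about 139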;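 note: median GFP channel fluorescence of barcode-gated MEP2-GFP cells measured by flow cytometry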). As to conditions: S. cerevisiae MEP2-GFP strain, 3 h, at 10 µM, stronger effect = higher value, 100% means same as DMSO wells.
The nature of assay [3]: TOR pathway RTG branch CIT2 reporter changes – S. cerevisiae, GFP fusion, multiplex flow cytometry, primary screen (AID 1870;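 active = percent response above a set limit, the screen-wide mean plus 3 SD, cut at about 130% in these data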;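 note: barcoded CIT2-GFP strain pooled with four other GFP strains with rapamycin as positive control; median GFP fluorescence per well over plate mean of DMSO wells so 100% = DMSO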). The following applies: S. cerevisiae CIT2-GFP expression, 3 h, at 10 µM, stronger effect = higher value.
Assay [4] in a line: TOR pathway LAP4-GFP level changes – S. cerevisiae, multiplex flow cytometry, primary screen (AID 1873;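 active = GFP signal, as percent of the solvent control, above the screen mean plus 3 SD, about 149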). As to conditions: S. cerevisiae LAP4-GFP expression, 3 h, at 10 µM, stronger effect = higher value.
Assay [5] can be described thus: yeast AGP1-GFP level changes, GLN3 branch – cell-based, multiplex flow cytometry, S. cerevisiae, primary screen (AID 1887;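 active = GFP signal above the screen-wide mean plus 3 SD, that is over about 124.5% of the solvent control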;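 note: AGP1-GFP fusion strain of S. cerevisiae within a five-strain barcoded multiplex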). The following applies: 3 h, at 10 µM, stronger effect = higher value.
Assay [6] can be described thus: reduced mouse 2C T cell binding to pMHC/ICAM-1 vesicles – MLPCN validation set, flow cytometry, LFA-1/ICAM-1 modulator project, pilot screen (AID 2523).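 For vesicle binding response: mean PE anti-B7-1 fluorescence of CD8+ cells relative to row control; 100% = QL9-loaded vesicles with DMSO vehicle in the same plate row.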 The following applies: 2C mouse CD8+ T cells, at 7 µM, stronger effect = lower value; double positive events: measured here: CD8+/vesicle+ event percentage.
Assay [7] addresses Integrin beta-1 (Homo sapiens) + Integrin alpha-4 (Homo sapiens) (UniProt P13612+P05556). Briefly: alpha4beta1 integrin LIBS antibody binding reduction – U937 cells, HUTS-21 mAb, flow cytometry, validation set, VLA-4 allosteric modulator project, pilot screen (AID 2674;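 active = inhibition above 50%, about 3 SD of the validation set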;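 note: antibody binding induced by the VLA-4 ligand LDV present at three times its Kd; 0% = LDV ligand with antibody and no compound and 100% = antibody without LDV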). The following applies: HUTS-21 LIBS mAb binding, at 6.7 µM, stronger effect = higher value, binding induced by LDV ligand.

Assay [8] in a line: calorie-restriction mimetic ROS inhibitors, yeast – validation compound set, pilot screen (AID 2706;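 active = superoxide response below 65% of plate, a cut near 3 SD across the whole screen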;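 note: yeast exposed to compound for one week at 30 degrees C before staining; 100% = mean of all compound wells on the same plate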). As to conditions: S. cerevisiae aging, superoxide DHE fluorescence; at 10 µM; stronger effect = lower value.
Assay [9] addresses Beta-adrenergic receptor kinase 1 (Homo sapiens) (UniProt P25098). The assay can be described thus: GRK2 binders displacing RNA aptamer, biochemical, validation, human GRK2, bead flow cytometry (AID 488806;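 active = aptamer binding inhibition above 30%, about 3 SD of noise from non-fluorescent compounds; inactive = inhibition at or below 30%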). As to conditions: bead-bound GRK2, FAM-aptamer displacement, at 10 µM, stronger effect = higher value.
For assay [10], the target named is Beta-2 adrenergic receptor (Homo sapiens) (UniProt P07550). Briefly: agonist-induced loss of surface beta2AR – cell-based, FAP fluorogen, flow cytometry, validation set, pilot screen (AID 504459;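 active = percent response above 42, roughly 3 SD of non-fluorescent test compounds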;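 note: agonist-driven loss of surface beta2AR via internalization measured by FAP dye flow cytometry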). The following applies: Am2.2-beta2AR cells, at 10 µM, stronger effect = higher value.
Assay [11] concerns the target AP-2 complex subunit beta (Homo sapiens) (UniProt P63010). Briefly: beta-arrestin/AP2 interaction blockers – biochemical, validation set, GST-AP2 beads, flow cytometry, pilot screen (AID 504541;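 active = inhibition above 54%, about 3 SD of non-fluorescent compounds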;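 note: AP2 carries R879A mutation and is captured from E. coli lysate; bead-bound FITC arrestin peptide fluorescence measuring arrestin peptide binding to AP2; 0% = DMSO wells and 100% = excess unlabeled arrestin peptide control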). As to conditions: FITC arrestin peptide, at 10 µM, stronger effect = higher value, AP2 beta2 appendage fragment, R879A mutant.
Assay [12] is described as follows: cytosolic pH regulators acting via V-ATPase – S. cerevisiae, pHLuorin, HTS validation (AID 504600; in the data active = response above about 15%;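 note: plate controls were DMSO for no effect and reference compound for full effect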). The following applies: V-ATPase proton transport, at 10 µM, stronger effect = higher value.
In assay [13] the test system is anti-desmoglein-3 scFv antibody binding to human DSG3. Briefly: blockers of pathogenic pemphigus antibody–desmoglein-3 binding – biochemical, validation compound set, bead-based, flow cytometry, pilot screen (AID 588368;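 active = binding below the plate cutoff, the plate median minus 3 SD, with a reading above zero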;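 note: signal is the median channel fluorescence of bead-bound GFP antibody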). As to conditions: Protein G beads, DSG3-Fc, scFv-GFP binding, at 10 µM, stronger effect = lower value.
Assay [14] can be described thus: Nile Red efflux blockade in pump-expressing yeast – validation compound set, multiplex, phenotypic, pilot screen (AID 588506;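 active = efflux inhibition above 0.42, the validation set average plus 4 SD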;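 note: Nile Red retained in cells so higher fluorescence means more efflux inhibition; 0 = negative control wells and 1 = enniatin B 25 µM full block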). As to conditions: S. cerevisiae pump-expressing triplex, Nile Red efflux flow cytometry; at 10 µM; stronger effect = higher value; the pumps come from Candida albicans.
In assay [15] the target is ATP-binding cassette sub-family B member 6 (Homo sapiens) (UniProt Q9NP58). Briefly: blockers of ABCB6-driven porphyrin uptake – K562-ABCB6 cells, flow cytometry, validation set, pilot screen (AID 588550;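 active = inhibition above the screen-wide mean plus 3 SD, about 51%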;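 note: 0% = DMSO wells and 100% = benzethonium chloride 70 µM positive control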). As to conditions: K562-ABCB6 porphyrin accumulation, 1 h, at 10 µM, stronger effect = higher value.
Assay [16] is described as follows: AML differentiation inducers, ER-HoxA9 marrow cells – cell-based, GFP/MAC1 double positive, flow cytometry, validation set, primary screen (AID 588685;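 active = differentiation response of at least 50%, scaled between solvent and reference control, from cells with both markers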;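 note: compound exposure lasts four days before antibody staining and flow analysis; 0% = DMSO wells and 100% = 5 µM fulvestrant positive control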). As to conditions: stronger effect = higher value, normalized: vehicle 0, fulvestrant 100.

A word on the inhibition: it is the relative decrease from the control value, in per cent.

Sequence of Integrin beta-1 (Homo sapiens) + Integrin alpha-4 (Homo sapiens) (P05556 whole entry, looked up): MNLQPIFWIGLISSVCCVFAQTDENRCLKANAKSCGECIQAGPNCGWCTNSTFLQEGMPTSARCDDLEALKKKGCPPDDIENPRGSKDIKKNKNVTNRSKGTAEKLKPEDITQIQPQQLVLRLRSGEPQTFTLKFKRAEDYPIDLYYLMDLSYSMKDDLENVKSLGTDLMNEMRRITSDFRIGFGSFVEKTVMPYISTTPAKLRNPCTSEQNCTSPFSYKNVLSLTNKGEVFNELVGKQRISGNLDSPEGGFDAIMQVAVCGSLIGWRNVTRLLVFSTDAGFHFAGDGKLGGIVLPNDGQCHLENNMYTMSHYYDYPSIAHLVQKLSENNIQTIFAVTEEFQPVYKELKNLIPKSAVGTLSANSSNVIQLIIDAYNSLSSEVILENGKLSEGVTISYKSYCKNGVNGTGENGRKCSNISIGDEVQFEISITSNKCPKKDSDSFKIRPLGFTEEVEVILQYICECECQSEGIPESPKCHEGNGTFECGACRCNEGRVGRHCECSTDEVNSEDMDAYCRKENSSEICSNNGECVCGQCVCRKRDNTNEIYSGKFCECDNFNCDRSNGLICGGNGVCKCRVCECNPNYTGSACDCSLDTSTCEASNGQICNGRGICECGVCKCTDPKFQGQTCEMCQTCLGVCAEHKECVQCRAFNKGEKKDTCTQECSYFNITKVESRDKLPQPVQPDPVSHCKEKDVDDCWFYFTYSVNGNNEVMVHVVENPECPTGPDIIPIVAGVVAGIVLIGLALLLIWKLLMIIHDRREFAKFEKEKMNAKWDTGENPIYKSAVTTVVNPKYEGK
Sequence of Integrin beta-1 (Homo sapiens) + Integrin alpha-4 (Homo sapiens) (P13612 whole entry, looked up): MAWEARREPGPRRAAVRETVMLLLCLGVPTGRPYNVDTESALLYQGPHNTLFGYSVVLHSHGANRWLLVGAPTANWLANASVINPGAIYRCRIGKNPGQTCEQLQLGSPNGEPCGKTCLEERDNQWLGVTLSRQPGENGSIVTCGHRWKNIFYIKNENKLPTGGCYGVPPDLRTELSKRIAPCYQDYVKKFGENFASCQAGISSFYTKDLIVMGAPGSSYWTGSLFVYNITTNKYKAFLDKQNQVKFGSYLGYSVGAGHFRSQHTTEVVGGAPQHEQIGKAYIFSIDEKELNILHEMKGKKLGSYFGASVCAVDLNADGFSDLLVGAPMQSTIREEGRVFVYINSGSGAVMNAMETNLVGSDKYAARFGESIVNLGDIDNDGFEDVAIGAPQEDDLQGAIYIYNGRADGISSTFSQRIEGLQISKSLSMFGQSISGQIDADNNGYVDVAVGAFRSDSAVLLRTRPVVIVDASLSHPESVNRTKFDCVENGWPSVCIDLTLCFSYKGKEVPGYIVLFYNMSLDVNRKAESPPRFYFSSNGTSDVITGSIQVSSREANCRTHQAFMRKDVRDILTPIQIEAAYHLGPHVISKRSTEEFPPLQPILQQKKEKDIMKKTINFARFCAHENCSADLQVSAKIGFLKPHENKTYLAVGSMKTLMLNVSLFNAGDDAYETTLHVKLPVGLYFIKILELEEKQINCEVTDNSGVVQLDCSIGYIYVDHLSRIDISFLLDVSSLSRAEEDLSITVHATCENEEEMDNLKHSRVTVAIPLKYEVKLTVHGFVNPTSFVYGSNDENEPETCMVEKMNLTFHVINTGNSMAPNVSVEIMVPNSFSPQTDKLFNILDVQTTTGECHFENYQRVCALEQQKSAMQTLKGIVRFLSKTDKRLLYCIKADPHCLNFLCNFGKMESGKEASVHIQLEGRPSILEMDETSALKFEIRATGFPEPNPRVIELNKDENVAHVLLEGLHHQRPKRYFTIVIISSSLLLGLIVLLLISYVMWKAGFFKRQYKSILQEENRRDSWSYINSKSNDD
Sequence of Beta-adrenergic receptor kinase 1 (Homo sapiens) (P25098 whole entry, looked up): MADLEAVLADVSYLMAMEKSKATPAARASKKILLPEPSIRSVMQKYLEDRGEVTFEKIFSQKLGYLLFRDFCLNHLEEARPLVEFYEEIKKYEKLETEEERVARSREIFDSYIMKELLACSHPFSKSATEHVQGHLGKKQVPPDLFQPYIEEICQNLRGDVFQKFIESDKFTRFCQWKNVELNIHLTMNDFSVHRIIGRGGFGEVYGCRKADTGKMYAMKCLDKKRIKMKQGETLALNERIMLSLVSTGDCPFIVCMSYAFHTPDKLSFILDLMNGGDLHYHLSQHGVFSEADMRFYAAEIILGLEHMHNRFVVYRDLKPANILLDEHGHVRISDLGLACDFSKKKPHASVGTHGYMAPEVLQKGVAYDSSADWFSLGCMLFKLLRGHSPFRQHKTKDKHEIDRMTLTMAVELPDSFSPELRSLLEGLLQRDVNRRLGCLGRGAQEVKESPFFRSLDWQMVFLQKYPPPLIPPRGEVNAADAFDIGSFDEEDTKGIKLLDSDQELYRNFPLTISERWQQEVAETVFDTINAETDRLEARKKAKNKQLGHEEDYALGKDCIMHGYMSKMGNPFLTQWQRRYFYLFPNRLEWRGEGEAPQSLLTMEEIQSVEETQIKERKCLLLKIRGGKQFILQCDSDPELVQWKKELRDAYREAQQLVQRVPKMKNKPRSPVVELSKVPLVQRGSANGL
Sequence of AP-2 complex subunit beta (Homo sapiens) (P63010 whole entry, looked up, the tested form may be a part, one chain of several): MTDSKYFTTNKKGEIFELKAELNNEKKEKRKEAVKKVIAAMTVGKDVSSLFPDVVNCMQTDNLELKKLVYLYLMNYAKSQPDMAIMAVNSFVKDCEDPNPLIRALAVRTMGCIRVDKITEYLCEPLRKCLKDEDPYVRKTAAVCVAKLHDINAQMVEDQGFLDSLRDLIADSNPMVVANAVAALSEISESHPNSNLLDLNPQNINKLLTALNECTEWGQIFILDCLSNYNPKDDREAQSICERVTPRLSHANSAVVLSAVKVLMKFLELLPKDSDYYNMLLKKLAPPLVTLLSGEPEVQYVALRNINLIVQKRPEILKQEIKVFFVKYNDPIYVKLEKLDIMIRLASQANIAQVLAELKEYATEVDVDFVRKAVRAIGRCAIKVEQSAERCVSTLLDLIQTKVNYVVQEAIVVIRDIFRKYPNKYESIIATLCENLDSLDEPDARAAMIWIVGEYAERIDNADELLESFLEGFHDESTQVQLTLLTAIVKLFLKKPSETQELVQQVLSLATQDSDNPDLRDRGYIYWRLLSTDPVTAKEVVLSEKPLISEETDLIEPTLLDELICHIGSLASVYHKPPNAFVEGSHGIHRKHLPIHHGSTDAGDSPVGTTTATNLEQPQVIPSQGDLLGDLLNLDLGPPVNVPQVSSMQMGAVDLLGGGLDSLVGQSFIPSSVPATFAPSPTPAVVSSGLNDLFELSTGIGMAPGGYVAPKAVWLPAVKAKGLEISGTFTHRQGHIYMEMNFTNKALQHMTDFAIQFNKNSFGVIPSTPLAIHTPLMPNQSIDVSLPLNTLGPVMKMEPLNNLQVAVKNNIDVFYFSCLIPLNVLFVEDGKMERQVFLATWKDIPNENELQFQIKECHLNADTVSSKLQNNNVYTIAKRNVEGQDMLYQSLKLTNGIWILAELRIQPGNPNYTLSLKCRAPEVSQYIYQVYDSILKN
Sequence of Beta-2 adrenergic receptor (Homo sapiens) (P07550 whole entry, looked up): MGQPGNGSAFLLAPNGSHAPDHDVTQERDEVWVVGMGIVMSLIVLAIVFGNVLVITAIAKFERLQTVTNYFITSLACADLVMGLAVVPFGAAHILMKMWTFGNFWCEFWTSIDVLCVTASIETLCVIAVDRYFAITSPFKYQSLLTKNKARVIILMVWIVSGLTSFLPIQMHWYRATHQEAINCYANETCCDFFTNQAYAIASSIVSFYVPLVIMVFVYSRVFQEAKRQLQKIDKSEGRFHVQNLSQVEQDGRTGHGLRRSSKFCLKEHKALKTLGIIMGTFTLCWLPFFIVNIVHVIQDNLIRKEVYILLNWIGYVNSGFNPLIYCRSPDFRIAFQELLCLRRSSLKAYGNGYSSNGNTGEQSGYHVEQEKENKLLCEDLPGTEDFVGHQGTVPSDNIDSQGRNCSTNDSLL
Sequence of ATP-binding cassette sub-family B member 6 (Homo sapiens) (Q9NP58 whole entry, looked up): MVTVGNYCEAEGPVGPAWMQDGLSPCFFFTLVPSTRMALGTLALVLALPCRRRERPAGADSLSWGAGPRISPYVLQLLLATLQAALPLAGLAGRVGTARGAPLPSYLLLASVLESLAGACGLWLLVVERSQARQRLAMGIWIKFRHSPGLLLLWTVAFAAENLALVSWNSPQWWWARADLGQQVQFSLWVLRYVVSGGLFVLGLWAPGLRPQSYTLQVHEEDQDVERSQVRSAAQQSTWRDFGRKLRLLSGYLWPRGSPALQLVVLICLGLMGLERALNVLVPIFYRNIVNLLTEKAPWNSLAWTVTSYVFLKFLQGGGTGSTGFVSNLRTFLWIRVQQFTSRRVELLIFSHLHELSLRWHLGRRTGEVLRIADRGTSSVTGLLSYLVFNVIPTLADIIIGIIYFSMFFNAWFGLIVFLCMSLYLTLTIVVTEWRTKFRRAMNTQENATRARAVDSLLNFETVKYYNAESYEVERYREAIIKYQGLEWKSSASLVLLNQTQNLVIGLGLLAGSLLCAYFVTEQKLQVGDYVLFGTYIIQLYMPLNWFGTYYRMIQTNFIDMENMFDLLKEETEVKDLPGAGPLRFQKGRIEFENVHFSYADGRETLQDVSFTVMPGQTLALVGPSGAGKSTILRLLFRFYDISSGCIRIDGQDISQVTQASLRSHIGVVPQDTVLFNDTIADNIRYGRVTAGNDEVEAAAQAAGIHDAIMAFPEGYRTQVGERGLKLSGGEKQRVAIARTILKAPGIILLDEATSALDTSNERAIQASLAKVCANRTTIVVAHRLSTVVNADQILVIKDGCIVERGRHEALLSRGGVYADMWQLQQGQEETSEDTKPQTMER

Regarding `O=C(NCCO)c1ccc(Cl)c(Cl)c1`, the percent of DMSO control GFP in assay [1] is 103% (inactive). Further, the GFP response vs DMSO in [2] was 104% (inactive); in assay [4], 99.1% (inactive). The percent response of DMSO control in [3] was 102% (inactive). Besides, in assay [5], the GFP response, % of DMSO is 107% (inactive). This compound gave a double positive events in [6] of 59.4%. The vesicle binding response in assay [6] is 97% (inactive). Also, the inhibition in assay [7] was -11.8% (inactive); in [11], -1.25% (inactive); in assay [15], 9% (inactive). Besides, the superoxide response (% of plate) in [8] was 105% (inactive). Moreover, the aptamer binding inhibition in assay [9] was -1% (inactive). In addition, the results for the response in assay [10] and in assay [12] were -1.25% (inactive) and 0.22% (inactive), respectively. For the same compound, in assay [13], the binding (% of control) is 104% (inactive). For the same compound, the efflux inhibition (fraction of control) in assay [14] was 0.78 (active). The differentiation response in [16] is -10.4% (inactive).
As to `S=C(c1ccc2c(c1)OCO2)N1CCCCC1`, in [1], the percent of DMSO control GFP was 101% (inactive). Moreover, the GFP response vs DMSO in assay [2] was 104% (inactive); in assay [4], 105% (inactive). In addition, the percent response of DMSO control in [3] was 104% (inactive). In assay [5], the GFP response, % of DMSO was 106% (inactive). This compound also yielded a double positive events in assay [6] of 62.6%. In addition, in assay [6], the vesicle binding response is 176% (inactive). Besides, the inhibition was -9.13% (inactive) in assay [7], 34.2% (inactive) in assay [11] and 12% (inactive) in [15]. In addition, the superoxide response (% of plate) in assay [8] was 91% (inactive). The aptamer binding inhibition in [9] is -2% (inactive). In addition, the response in [10] was -5.76% (inactive); in assay [12], -2.91% (inactive). For the same compound, the binding (% of control) in assay [13] is 99.8% (inactive). Further, the efflux inhibition (fraction of control) in assay [14] is 0.19 (inactive). Also, the differentiation response in [16] was -10.4% (inactive).
With `CN(C)CCN(Cc1ccc(Cl)cc1)c1ccccn1`, the percent of DMSO control GFP in [1] is 107% (inactive). The figures for the GFP response vs DMSO in assay [2] and in assay [4] were 112% (inactive) and 114% (inactive), respectively. Besides, the percent response of DMSO control in [3] is 114% (inactive). In addition, in assay [5], the GFP response, % of DMSO is 118% (inactive). The same compound returned a double positive events in assay [6] of 61.2%. Moreover, the vesicle binding response in assay [6] is 125% (inactive). Moreover, the inhibition in assay [7] is 0.25% (inactive); in assay [11], 54.2% (active); in assay [15], 8% (inactive). The superoxide response (% of plate) in assay [8] was 96% (inactive). In [9], the aptamer binding inhibition is -4% (inactive). Moreover, the response is -7.41% (inactive) in assay [10] and -5.25% (inactive) in assay [12]. For the same compound, in [13], the binding (% of control) was 97.3% (inactive). Also, the efflux inhibition (fraction of control) in [14] is 0.37 (inactive). In addition, in [16], the differentiation response was -19.2% (inactive).
On to `COc1ccc(C2C3CCCCC3(O)CCN2C(=O)c2cccs2)cc1` (stereo not drawn), for which, in [1], the percent of DMSO control GFP is 102% (inactive). For the same compound, the GFP response vs DMSO in [2] was 105% (inactive); in [4], 107% (inactive). Also, in [3], the percent response of DMSO control was 97% (inactive). For the same compound, in assay [5], the GFP response, % of DMSO was 107% (inactive). In [6], this compound returned a double positive events of 61.4%. The vesicle binding response in assay [6] was 376% (inactive). Further, the inhibition is -0.27% (inactive) in assay [7], -1.09% (inactive) in assay [11] and -4% (inactive) in assay [15]. Further, the superoxide response (% of plate) in assay [8] is 102% (inactive). In [9], the aptamer binding inhibition was 4% (inactive). Moreover, the response in [10] is -26.4% (inactive); in [12], -1.21% (inactive). The binding (% of control) in assay [13] is 99% (inactive). Also, in assay [14], the efflux inhibition (fraction of control) was 0.12 (inactive). Also, the differentiation response in [16] was -1.05% (inactive).
